# PubChem BioAssay (NCATS)
# Inconclusive results are not listed. The source made the active and inactive calls. Calls come from the whole dose curve; as a rule, active = well fitted inhibition curve with a large enough effect; inconclusive = small, poorly fitted or top-dose-only effect; inactive = flat fitted curve, though single readings scatter.
# Tested on: WaGa
# Experiment: qHTS assay to identify novel small-molecules to repurpose for Merkel cell carcinoma treatment (AID 1296009); note: nearly all actives have a fitted effect of over 60% in size
# Conditions: MCC and control cell lines, CellTiter-Glo viability, 72 h; series mostly up to 46 µM; activity change, negative = cytotoxicity: at the top concentration
# Summary of the method: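 Cells were incubated with compound for 72 hr at 37 degree celsius before CellTiter-Glo addition. Luminescence was normalized with no-cell wells as full cytotoxicity and DMSO as baseline.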
# % is set by controls: 0 for no effect and ±100 for the full control effect.
row,SMILES,"activity change, negative = cytotoxicity"
1,Cc1ncc([N+](=O)[O-])n1CC(O)CCl (centres undefined),7.75% (inactive)
2,C[C@@H]1CCN(C(=O)[C@H](CCCN=C(N)N)NS(=O)(=O)c2cccc3c2NC[C@H](C)C3)[C@@H](C(=O)O)C1,21.5% (inactive)
3,C[C@H](NC(CCc1ccccc1)C(=O)O)C(=O)N1CCC[C@H]1C(=O)O (some centres undefined),20.2% (inactive)
4,Oc1ccc(C(O)CNCCCCCCNCC(O)c2ccc(O)c(O)c2)cc1O (centres undefined),-1.64% (inactive)
5,CCCCC(CC)COC(=O)c1ccccc1O (centres undefined),1.21% (inactive)
6,N[C@H](C(=O)O)c1ccc(O)cc1,11.3% [at 16.1 µM] (inactive)
7,NC(=O)NC(=O)Cc1ccccc1,8.54% (inactive)
8,C#CCN(C)Cc1ccccc1,25.4% (inactive)
9,NS(=O)(=O)c1cc2c(cc1C(F)(F)F)NC(Cc1ccccc1)NS2(=O)=O (centres undefined),-4.18% (inactive)
10,O=C1N=C(O)CN1/N=C/c1ccc(-c2ccc([N+](=O)[O-])cc2)o1,-0.244% (inactive)
11,CCCCCCCCCCCCCCCCCCOCC(O)CO (centres undefined),16.6% (inactive)
12,NCCNCCNCCNCCN,-2.21% [at 9.22 µM] (inactive)
13,CN(C)CCCO[C@@H]1[C@H]2OC(C)(C)O[C@H]2O[C@@H]1C(O)CO (some centres undefined),14.1% (inactive)
14,OC[C@H]1O[C@@H](O[C@@H]2[C@@H](CO)O[C@](O)(CO)[C@H]2O)[C@H](O)[C@@H](O)[C@H]1O,-0.851% (inactive)
15,N[C@@H](CSSC[C@H](N)C(=O)O)C(=O)O,9.72% [at 0.597 µM] (inactive)
16,CC1(C)CO[C@@H](CC(=O)O)CN1,17.1% (inactive)
17,CC1=C(C/C=C(\C)CCC[C@H](C)CCC[C@H](C)CCCC(C)C)C(=O)c2ccccc2C1=O,11% (inactive)
18,COc1cc(C(=O)N2CCOCC2)cc(OC)c1OC,4.93% (inactive)
19,CCCCC/C(C=O)=C\c1ccccc1,17.5% (inactive)
20,CC(=O)Nc1ccc(/C=N/NC(N)=S)cc1,0.922% (inactive)

row,SMILES,"activity change, negative = cytotoxicity"
1,O=C1OC(OC(=O)c2cccnc2Nc2cccc(C(F)(F)F)c2)c2ccccc21 (centres undefined),13.2% (inactive)
2,O=C(O)CN1C(=O)c2cccc3cccc(c23)C1=O,13.4% (inactive)
3,CN1[C@@H]2CC[C@H]1CC(OC(=O)C(O)c1ccccc1)C2 (some centres undefined),4.88% (inactive)
4,O=C(Oc1ccccc1C(=O)O)c1ccccc1O,17.8% (inactive)
5,CC(COc1ccccc1)NC(C)C(O)c1ccc(O)cc1 (centres undefined),8.97% (inactive)
6,CCN(CC)CCOC(=O)C1(C2CCCCC2)CCCCC1,-20% (inactive)
7,Cc1cc(O)cc2c1O[C@](C)(CCC[C@H](C)CCC[C@H](C)CCCC(C)C)CC2,7.71% (inactive)
8,O=S(=O)(O)c1cc(I)c(O)c2ncccc12,3.64% (inactive)
9,Cc1ncc(COP(=O)(O)O)c(C=O)c1O,4.21% (inactive)
10,CO/N=C(\C(=O)N[C@@H]1C(=O)N2C(C(=O)O)=C(CSc3nc(=O)c(O)nn3C)CS[C@H]12)c1csc(N)n1,-6.92% (inactive)
11,O=C(O)COc1nn(Cc2ccccc2)c2ccccc12,8.61% (inactive)
12,CCCc1c(OCCCCc2nn[nH]n2)ccc(C(C)=O)c1O,-9.8% (inactive)
13,COc1ccc2cc1Oc1cc3c(cc1OC)CC[N+](C)(C)[C@H]3Cc1ccc(cc1)Oc1c(OC)c(OC)cc3c1[C@@H](C2)[N+](C)(C)CC3,17.9% (inactive)
14,NC1CCN(c2cccc(Cl)n2)CC1,1.71% (inactive)
15,Nc1cc(=O)[nH]c(N)n1,-10.2% (inactive)
16,CC(O)COc1ccccc1 (centres undefined),18.2% (inactive)
17,CC1CC(OC(=O)C(O)c2ccccc2)CC(C)(C)N1C (centres undefined),11.2% (inactive)
18,O=C1O[C@H](CO)[C@@H](O)[C@H](O)[C@H]1O,8.76% (inactive)
19,NC(CSCC(=O)O)C(=O)O (centres undefined),10.8% (inactive)
